This is a sample that favours compounds with a hit; in the whole collection about 4.6% have one here.
TRHR agonist – qHTS for Small Molecule Agonists and Allosteric Enhancers of Human TRH Receptor: Primary Screen for Agonists. TRHR cells, calcium flux fluo-8, FDSS agonist mode. hit rate 0.18% among 360,000. activation, % at 2 µM. Thyrotropin-releasing hormone receptor (Homo sapiens), P34981. AID 493084, 2011; further: 0% is about no effect
Target sequence (P34981 whole entry, looked up): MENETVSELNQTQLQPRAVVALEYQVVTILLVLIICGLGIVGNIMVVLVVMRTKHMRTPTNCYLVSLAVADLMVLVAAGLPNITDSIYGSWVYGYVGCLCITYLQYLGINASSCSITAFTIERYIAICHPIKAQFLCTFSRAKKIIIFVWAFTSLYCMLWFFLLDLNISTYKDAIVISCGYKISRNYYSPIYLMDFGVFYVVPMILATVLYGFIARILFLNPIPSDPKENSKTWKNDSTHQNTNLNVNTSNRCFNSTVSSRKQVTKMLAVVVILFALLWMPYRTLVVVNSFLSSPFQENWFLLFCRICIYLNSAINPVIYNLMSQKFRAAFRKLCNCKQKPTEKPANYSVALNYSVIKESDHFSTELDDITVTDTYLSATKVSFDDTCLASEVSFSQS
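Agonist-mode FDSS calcium read (Ex 480/Em 530, 1 s cycles) in 1536-well TRHR cells with fluo-8 dye, after 10-cycle baseline and 23 nL compound addition; TRH at EC20 (10 nM final) added afterwards for the enhancer phase.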
TRHR PAM – qHTS for Small Molecule Agonists and Allosteric Enhancers of Human TRH Receptor: Primary Screen for Enhancers. enhancement, % at 2 µM. Thyrotropin-releasing hormone receptor (Homo sapiens), P34981. hit rate 0.66% among 360,000. TRHR cells, fluo-8 calcium fluorescence, EC20 TRH enhancement; in the data active means enhancement above about 30%; further: 0% is about no effect
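Enhancer read-out: after compound pinning and an initial kinetic agonist-mode read, an EC20 of TRH (10 nM final) was injected and fluo-8 calcium signal (Ex 480/Em 530) followed at 1 s/cycle for 100 cycles in TRHR-expressing cells.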
D1 antagonist – Antagonist of Human D 1 Dopamine Receptor: qHTS | hit rate 3.2% among 360,000 | activity change, negative = inhibition, % at 10 µM | HEK293 TREx D1 cells, calcium flux, dopamine EC80; active compounds read low; in the data active means activity change below about -30%; further: on the % scale 0 is the no-effect control and ±100 the full control effect
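After overnight tetracycline induction at 30 C, force-coupled D1 HEK293 cells took up a no-wash calcium dye at room temperature. Compounds were added and monitored 180 s, and the response to EC80 dopamine was then recorded.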
D1 ag – Allosteric Agonists of the Human D1 Dopamine Receptor: qHTS. activation, % at 2 µM. hit rate 1% among 360,000. HEK293 T-REx D1 cells, calcium flux, agonist mode. D(1A) dopamine receptor (Homo sapiens), P21728. AID 504660, 2011; further: 0% is about no effect
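Agonism was scored from calcium flux recorded over 180 s (1 read/s) after pintool compound addition, following a 10-cycle baseline. Cells were inducible force-coupled HEK293 TREx D1, plated overnight at 30 C and loaded with no-wash calcium dye.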
D1 PAM – Potentiators of Human D1 Dopamine Receptor: qHTS. D(1A) dopamine receptor (Homo sapiens), P21728. HEK293 TREx D1 cells, calcium flux, dopamine EC20 potentiation. potentiation, % at 10 µM. hit rate 0.036% among 360,000. AID 504651, 2011; in the data active means potentiation above about 30%; further: 0% is about no effect
Active calls of the source: *; . = no result given. Unless noted, no stated cut-off is given here; in the data, active means activation above about 30%; inactive means the rest.

SMILES	TRHR agonist	TRHR PAM	D1 antagonist	D1 ag	D1 PAM
CCOC(=O)CC(NC(=O)Cn1nnc(-c2ccccc2F)n1)c1ccc(OC)cc1 (configuration not stated)	1	2	16	13	-4
CCCCn1cc(C(=O)c2cc(Br)ccc2O)cc(C#N)c1=O	-1	0	-21	31*	-9
O=C(CCCCn1c(=O)c2ccccc2n(CC(=O)Nc2ccc(F)cc2F)c1=O)NCCc1ccccc1	0	-5	-38*	-1	3
O=C(/C=C/Nc1ccc(F)cc1)c1ccc(Oc2ncccn2)cc1	0	4	-41*	2	-9
O=C(Nc1cccc(O)c1)c1cc(-c2cccs2)on1	1	9	-38*	9	-8
COc1ccc2oc(-c3ccc(C)c(NC(=O)c4ccc(N5CCCCC5)c([N+](=O)[O-])c4)c3)nc2c1	0	4	-9	-1	2
COc1ccc(C2(c3ccc(OC)cc3)NC(=O)N(CC(=O)Nc3ccc(OC(F)F)cc3)C2=O)cc1	3	-2	9	12	-6
CC1CCC2(CC1)NC(=O)N(CC(=O)NC(C)c1ccc(F)c(F)c1)C2=O (configuration not stated)	0	1	-35*	1	-4
Clc1ccc(Cn2nnc(-c3ccc(CN4CCOCC4)cc3)n2)cc1	-1	-5	4	9	-4
CC(C)c1ccccc1OCCCCCNCCO	-2	-5	-8	93*	-8
COc1cc(C(=O)OC2CSCC2NC(=O)c2ccccc2)cc(OC)c1OC (configuration not stated)	-2	-8	2	3	-4
CN(CC(=O)O)S(=O)(=O)c1ccc2c(c1)NC(=O)CC(=O)N2	0	-1	18	2	-3
N#C/C(=C/c1ccc(-c2ccccc2)o1)c1nc(-c2cccs2)cs1	68*	0	-8	215*	-6
Cc1nn(-c2cccc(C(F)(F)F)c2)c(=O)c2ccccc12	0	-2	6	0	-6
COc1ccc(Nc2c3c(nc4ccc(NC(=O)c5ccc(F)cc5)cc24)CCCC3)cc1OC	-1	42*	-2	0	2
O=c1oc2ccccc2c(Nc2ccc(F)cc2)c1[N+](=O)[O-]	0	2	-7	11	1
S=c1[nH]nc(-c2cccc(Cl)c2)n1/N=C/c1ccco1	-1	5	-10	1	-6
CCOC(=O)c1ccc(N2CCCCC2)c(NS(=O)(=O)c2cccc(C(F)(F)F)c2)c1	1	-8	-48*	5	-3
Cc1ccc(CNC(=O)c2cc(NS(=O)(=O)c3ccc(C)cc3)ccn2)cc1	0	3	-32*	-1	3
O=[N+]([O-])c1ccc(Sc2ccccn2)nc1	-1	1	-68*	2	6
Cc1ccc(Sc2cc(C)nc(-c3ccccn3)n2)cc1	0	32*	4	4	-1
S=C(NCCc1ccccc1)Nc1ccc(Br)cc1	-1	1	-51*	15	-10
Cc1ccc(CN2CCN(CC(=O)NC(C)CCc3ccccc3)C2=O)cc1 (configuration not stated)	-1	19	-2	5	.
CC[N+](C)(C)CC/C=C1/c2ccccc2Sc2ccc(Cl)cc21	-1	4	-17	0	-3
Cc1cnccc1NC(=O)c1cccs1	0	8	-41*	2	-2
SMILES	TRHR agonist	TRHR PAM	D1 antagonist	D1 ag	D1 PAM
COC(=O)c1c(C)[nH]c(C=Nc2ccc(OC)cc2)c1C	0	38*	4	0	0
COc1ccc(N2CCN(C(C)C(=O)N3CC(C)OC(C)C3)CC2)cc1 (configuration not stated)	-1	-1	-1	0	-3
CC(C)(C)c1ccccc1OCCCCCNCCO	3	22	18	33*	-6
COCCCNC(=O)CCc1c(C)nc2c(-c3ccc(F)cc3)c(C)nn2c1C	-1	3	-34*	2	-13
Cc1cc(C)c(NC(=O)CN2C(=O)CCn3nc(-c4cccn4C)cc32)c(C)c1	0	0	-7	6	1
COC(=O)c1cccc(CN2C(=O)SC(Nc3ccc(Cl)cc3)C2=O)c1 (configuration not stated)	1	1	-32*	1	-6
CCc1c(C#N)sc(C(N)=O)c1CC	0	4	-58*	0	1
COC(=O)C1CCN(S(=O)(=O)CCNC(=O)c2ccc(F)cc2)CC1	0	-10	8	0	-4
COC(=O)c1cc(S(=O)(=O)NCCN2CCN(c3ccccc3F)CC2)c[nH]1	1	3	-43*	4	-11
COc1cc(CNCc2ccccc2)cc(Cl)c1OC	0	3	-1	5	-10
CCCCOc1ccc(-c2cc(C(F)(F)F)c(C#N)c(SCC(=O)O)n2)cc1	0	8	-3	68*	-6
CCc1c(C)c2cc3c(c(C)c2oc1=O)OCN(CCc1ccccc1F)C3	-2	4	-7	0	0
Cc1cccc(N2CCN(C(=O)CCCn3c(=O)[nH]c4ccsc4c3=O)CC2C)c1 (configuration not stated)	-1	4	3	1	-3
CNC(=O)C1CC(=O)N(Cc2ccc3c(c2)OCO3)C(=Nc2ccc(OC)cc2)S1 (configuration not stated)	-1	17	-30*	10	-6
CCS(=O)(=O)c1ncc(Cl)c(C(=O)Nc2ccc(C)cc2)n1	1	-7	-22	7	-10
COc1ccc(/C(O)=C/c2nc3ccccc3n(-c3ccccc3)c2=O)cc1	23	2	-7	39*	-2
CSCCC(NS(=O)(=O)c1ccc2c(c1)oc(=O)n2C)C(=O)N1CCN(c2cccc(Cl)c2)CC1 (configuration not stated)	0	38*	0	10	-6
Cc1ccc(Cn2ccn(Cc3ccccc3F)c(=O)c2=O)cc1	0	0	-17	3	-1
